Assay [1] in a line: qHTS assay to identify small molecule agonists of the androgen receptor (AR) signaling pathway in the presence of an antagonist - cell viability counter screen (AID 1259379).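 Further: MDA-kb2 human breast cancer cells carrying an MMTV luciferase reporter; series mostly up to about 92 µM; nearly all actives have a fitted effect of over 25% in size.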 Summed up: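 Viability counter screen: CellTiter-Fluor fluorescence, measured in the same wells as the luciferase read-out. MDA-kb2 cells, 3,000/well, with nilutamide at 3.0uM final and compounds at 15 concentrations, 16 hr at 37C, 0% CO2.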

A short description of assay [2]: qHTS assay to identify small molecule agonists of the estrogen receptor beta (ER-beta) signaling pathway - cell viability counter screen (AID 1259380). Further: nearly all actives have a fitted effect of over 30% in size. In short, it runs like this:
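Luminescence read-out (CellTiter-Glo, 30 min, room temp) taken in the same wells as the beta-lactamase reporter assay; ER-beta-UAS-bla HEK293T cells exposed to DMSO-dissolved compounds for 16 hr at 37C in 2% charcoal-stripped FBS medium.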
(In general: In qHTS, concentration-response curves come from the screen itself.)

The nature of assay [3]: qHTS assay to identify small molecule antagonists of the estrogen receptor beta (ER-beta) signaling pathway - cell viability counter screen (AID 1259382).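 Further: HEK293T cells carrying ER-beta-UAS-bla reporter stimulated with estradiol; series mostly up to about 92 µM; nearly all actives have a fitted effect of over 55% in size.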 Summed up:
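Luminescent ATP read-out (CellTiter-Glo, 30 min, RT) taken in the same wells as the bla reporter assay. HEK293T ER-beta-UAS-bla cells in 2% charcoal-stripped FBS were exposed to compounds with 1nM E2 for 16 hr at 37C.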

Assay [4] is described as follows: qHTS assay to identify small molecule agonists or antagonists of the thyroid stimulating hormone receptor (TSHR) signaling pathway - wild type cell line counter screen (AID 1259384; calls by dose curve). Summed up: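 Wild-type Hek293 cells, 800/well, 18 h at 37C, then compound with Ro20-1724 for 30 min RT. cAMP by HTRF (cAMP-d2/anti-cAMP cryptate), 1 h RT, fluorescence read. 15 concentrations, triplicates.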

Assay [5] deals with Thyrotropin receptor (Homo sapiens) (UniProt P16473). In words: qHTS assay to identify small molecule antagonists of the thyroid stimulating hormone receptor (TSHR) signaling pathway (AID 1259385; calls by dose curve; further: nearly all actives have a fitted effect of over 20% in size). Summed up:
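TSHR-HEK293 cells (800/well) plated 18 h, then compounds with Ro20-1724 and TSH at 1.5 ng/mL final, 30 min at room temperature. cAMP quantified by HTRF (cAMP-d2/anti-cAMP-cryptate, 1 h); 15 concentrations in triplicate.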

Assay [6] in a line: qHTS assay to identify small molecule agonists of the estrogen receptor alpha (ER-alpha) signaling pathway in the presence of an antagonist - cell viability counter screen (AID 1259386).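 Further: cells exposed to compounds for 22 h at 37 °C before the viability read; nearly all actives have a fitted effect of over 30% in size.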 Further: potency means the concentration at half of the fitted maximal effect. On activity change, negative = cytotoxicity: series mostly up to about 92 µM. Summed up:
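Read-out: CellTiter-Fluor fluorescence after 1hr reagent incubation, measured in the same wells as the luciferase readout. VM7Luc4E2 cells were exposed to 15 compound concentrations with 10.0nM ICI-182,780 for 22hr at 37C.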

For assay [7], the target named is Estrogen receptor (Homo sapiens) (UniProt P03372). The experiment in a line: qHTS assay to identify small molecule agonists of the estrogen receptor alpha (ER-alpha) signaling pathway in the presence of an antagonist (AID 1259383; calls by dose curve; further: top concentration of the series differs between compounds; nearly all actives have a fitted effect of over 15% in size). In short, it runs like this: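 Luciferase luminescence (ONE-Glo, 30min at room temperature) measured in VM7Luc4E2 cells after 22hr compound exposure at 15 concentrations, with 10.0nM ICI-182,780 final present; cells express endogenous ER-alpha and carry four EREs upstream of luciferase.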
Estrogen receptor (Homo sapiens), sequence (P03372 whole entry, looked up): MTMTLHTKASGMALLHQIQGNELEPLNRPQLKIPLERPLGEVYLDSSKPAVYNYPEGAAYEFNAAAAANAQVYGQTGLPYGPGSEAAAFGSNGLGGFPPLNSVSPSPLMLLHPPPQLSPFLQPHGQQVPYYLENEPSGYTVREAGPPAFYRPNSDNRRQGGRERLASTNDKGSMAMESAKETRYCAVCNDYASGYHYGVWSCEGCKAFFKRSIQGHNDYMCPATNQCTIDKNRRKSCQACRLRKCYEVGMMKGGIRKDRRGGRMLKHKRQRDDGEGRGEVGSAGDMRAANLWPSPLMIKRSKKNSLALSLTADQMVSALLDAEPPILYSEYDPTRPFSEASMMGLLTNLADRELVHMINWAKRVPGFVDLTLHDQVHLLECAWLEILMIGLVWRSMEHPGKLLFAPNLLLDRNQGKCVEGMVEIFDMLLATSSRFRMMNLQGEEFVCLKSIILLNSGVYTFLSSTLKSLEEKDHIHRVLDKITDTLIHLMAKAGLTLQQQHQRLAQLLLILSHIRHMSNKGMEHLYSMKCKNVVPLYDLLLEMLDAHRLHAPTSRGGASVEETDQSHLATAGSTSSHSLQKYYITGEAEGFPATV

Values without a mark were called inactive. Records with an inconclusive call do not appear. The source made the active and inactive calls. Unless noted, the call rests on the fitted dose curve; in most records, active means well fitted curve in the direction sought with a large enough effect in the repeat runs; inconclusive means weak or mixed curves; inactive means no such curve, though single readings can be large; an effect the other way counts as inactive or inconclusive.
On the % scale 0 is the no-effect control and ±100 the full control effect.

Thyrotropin receptor (Homo sapiens), sequence (P16473 whole entry, looked up): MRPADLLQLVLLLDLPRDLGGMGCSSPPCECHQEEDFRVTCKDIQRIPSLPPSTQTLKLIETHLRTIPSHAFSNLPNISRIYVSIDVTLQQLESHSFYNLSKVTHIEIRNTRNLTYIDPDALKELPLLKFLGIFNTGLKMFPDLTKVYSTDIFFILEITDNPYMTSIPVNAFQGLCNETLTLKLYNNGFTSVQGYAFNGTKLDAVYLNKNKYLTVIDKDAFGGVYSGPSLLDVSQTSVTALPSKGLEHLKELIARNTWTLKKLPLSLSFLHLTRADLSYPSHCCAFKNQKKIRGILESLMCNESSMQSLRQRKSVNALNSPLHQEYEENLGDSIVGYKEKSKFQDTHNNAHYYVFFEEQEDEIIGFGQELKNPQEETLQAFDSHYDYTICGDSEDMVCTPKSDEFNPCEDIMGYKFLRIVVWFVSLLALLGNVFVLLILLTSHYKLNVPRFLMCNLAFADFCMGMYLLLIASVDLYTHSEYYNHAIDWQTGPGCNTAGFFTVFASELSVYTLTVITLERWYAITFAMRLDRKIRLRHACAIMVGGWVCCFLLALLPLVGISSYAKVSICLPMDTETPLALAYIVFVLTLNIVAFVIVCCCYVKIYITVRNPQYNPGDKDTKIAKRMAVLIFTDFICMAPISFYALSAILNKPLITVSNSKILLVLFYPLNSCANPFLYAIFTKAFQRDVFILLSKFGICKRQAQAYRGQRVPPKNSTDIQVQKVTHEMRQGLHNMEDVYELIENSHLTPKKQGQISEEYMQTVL

`[Ca+2]`: the Potency entry in assay [1], in assay [2] and in assay [6] was “inactive” in each case. Moreover, the compound was classed as inactive in assay [3], in assay [4] and in assay [5].
Take `CC[C@H]1OC(=O)[C@H](C)[C@@H](O[C@H]2C[C@@](C)(OC)[C@@H](O)[C@H](C)O2)[C@H](C)[C@@H](O[C@@H]2O[C@H](C)C[C@H](N(C)C)[C@H]2O)[C@](C)(OC)C[C@@H](C)C(=O)[C@H](C)[C@@H](O)[C@]1(C)O`: the Potency result in assay [1], in assay [2] and in assay [6] was “inactive” each time. Also, the result in assay [3] and in assay [7] was inactive.
Turning to `CO/N=C(\C(=O)N[C@@H]1C(=O)N2C(C(=O)O)=C(CSc3nc(=O)c(O)nn3C)CS[C@H]12)c1csc(N)n1`, the Potency result in assay [1], in assay [2] and in assay [6] was “inactive” throughout. The compound was classed as inactive in assay [3], in assay [4] and in assay [5].
Turning to `NCCCC(N)(C(=O)O)C(F)F` (centres undefined), the Potency result in assay [1], in assay [2] and in assay [6] was “inactive” in each case. For the same compound, the outcome in assay [3], in assay [4] and in assay [5] was inactive.
With `N[C@@H](CCC(=O)O)C(=O)O`, the Potency result in assay [1], in assay [2] and in assay [6] was “inactive” each time. The call in assay [3], in assay [7], in assay [4] and in assay [5] was inactive.
Turning to `CC(C)C[C@@H](N)C(=O)O`, the activity change, negative = cytotoxicity was 0.366% [at 19 µM] in assay [1], 2.37% [at 19 µM] in assay [2], 1.92% [at 19 µM] in assay [3] and 2.39% [at 19 µM] in assay [6]. For the same compound, the cAMP activity change in assay [4] was 1.68% [at 18.9 µM]. The activity change, negative = inhibition in assay [5] is 2.7% [at 19 µM].
As to `CCOc1ccc2nc(S(N)(=O)=O)sc2c1`, the Potency entry in assay [1], in assay [2] and in assay [6] was “inactive” in each case. The call in assay [3], in assay [7] and in assay [5] was inactive.
With `Clc1cc(Cl)c(Cl)nc1Cl`, the Potency result in assay [1], in assay [2] and in assay [6] was “inactive” in each case. The outcome in assay [3], in assay [4] and in assay [5] was inactive.
As for `Cc1ccccc1N=C(N)N=C(N)N`, the Potency result in assay [1], in assay [2] and in assay [6] was “inactive” throughout. For the same compound, the compound was called inactive in assay [3], in assay [4] and in assay [5].
As to `CC(=O)Oc1cccc(C)c1`, the Potency entry in assay [1], in assay [2] and in assay [6] was “inactive” in each case. Besides, the compound was classed as inactive in assay [3], in assay [4] and in assay [5].
On to `COc1cc(C)nc(-n2nc(C)cc2OC)n1`, for which the Potency entry in assay [1], in assay [2] and in assay [6] was “inactive” throughout. Besides, the compound was called inactive in assay [3], in assay [4] and in assay [5].
`CO[C@@]1(NC(=O)C(C(=O)O)c2ccc(O)cc2)C(=O)N2C(C(=O)O)=C(CSc3nnnn3C)CO[C@@H]21` (some centres undefined): the Potency entry in assay [1], in assay [2] and in assay [6] was “inactive” each time. The compound was classed as inactive in assay [3], in assay [7], in assay [4] and in assay [5].
For `CCCCCCCCCCCCCCCCCCO`, the Potency result in assay [1], in assay [2] and in assay [6] was “inactive” throughout. For the same compound, the result in assay [3], in assay [7], in assay [4] and in assay [5] was inactive.
For `CC[N+](C)(CC)CCOC(=O)C1c2ccccc2Oc2ccccc21`, the Potency entry in assay [1], in assay [2] and in assay [6] was “inactive” each time. In addition, the outcome in assay [3], in assay [4] and in assay [5] was inactive.
With `CN1[C@@H]2CC[C@H]1CC(OC(=O)C(O)c1ccccc1)C2` (some centres undefined), the Potency entry in assay [1], in assay [2] and in assay [6] was “inactive” throughout. Further, the outcome in assay [3], in assay [4] and in assay [5] was inactive.
With `CC(=O)c1cnccn1`, the Potency entry in assay [1], in assay [2] and in assay [6] was “inactive” each time. For the same compound, the call in assay [3], in assay [7], in assay [4] and in assay [5] was inactive.
For `c1coc(CNc2ncnc3nc[nH]c23)c1`, the Potency result in assay [1], in assay [2] and in assay [6] was “inactive” each time. The compound was called inactive in assay [3], in assay [7], in assay [4] and in assay [5].
As for `CCCCOC(=O)CCC(C)=O`, the Potency entry in assay [1], in assay [2] and in assay [6] was “inactive” each time. Also, the compound was called inactive in assay [3], in assay [7] and in assay [5].
Take `CCC1C(=O)OCC1Cc1cncn1C` (centres undefined): the Potency result in assay [1], in assay [2] and in assay [6] was “inactive” in each case. Also, the result in assay [3], in assay [4] and in assay [5] was inactive.
For the compound `CCCC(C)C(=O)OCC` (centres undefined), the Potency result in assay [1], in assay [2] and in assay [6] was “inactive” throughout. The outcome in assay [3], in assay [7], in assay [4] and in assay [5] was inactive.
In the case of `CC(C)COC(=O)c1ccc(N)cc1`, the Potency result in assay [1], in assay [2] and in assay [6] was “inactive” each time. Also, the compound was called inactive in assay [3], in assay [4] and in assay [5].
As for `COc1cc(C(=O)NCc2ccc(OCCN(C)C)cc2)cc(OC)c1OC`, the Potency entry in assay [1], in assay [2] and in assay [6] was “inactive” each time. Besides, the compound was classed as inactive in assay [3], in assay [4] and in assay [5].
Regarding `COc1ccccc1OCC1CNC(=O)O1` (centres undefined), the Potency result in assay [1], in assay [2] and in assay [6] was “inactive” each time. In addition, the result in assay [3], in assay [4] and in assay [5] was inactive.
For `CCN[C@@H]1C[C@H](N)[C@@H](OC2OC(CN)=CCC2N)[C@H](O)[C@H]1O[C@H]1OC[C@](C)(O)[C@H](NC)[C@H]1O` (some centres undefined), the figures for the activity change, negative = cytotoxicity in assay [1], in assay [3] and in assay [6] were 0.828% [at 0.35 µM], 16.4% [at 0.349 µM] and 7.38% [at 0.349 µM], respectively.
With `CNCC(O)c1ccc(O)c(O)c1` (centres undefined), the Potency entry in assay [1] and in assay [2] was “inactive” in each case. Also, the compound was called inactive in assay [3] and in assay [5]. The Potency in assay [6] was 29.8 µM (active).
As for `Nc1ccccn1`, the Potency entry in assay [1] is “inactive”. Besides, the call in assay [3], in assay [4] and in assay [5] was inactive.
On to `O=C(O)CNC(=O)c1ccc(CO)o1`, for which the Potency entry in assay [1], in assay [2] and in assay [6] was “inactive” each time. For the same compound, in assay [3], the outcome was inactive.

The record behind these values is PubChem BioAssay (Tox21).
